This passage reports outcome and AC50 results from PubChem BioAssay (EPA / NIEHS).

Inconclusive results are not listed. Calls of active or inactive are those of the source. How the source made its calls: active means hit-call score of the fitted dose curve at least 0.9, where 1 is the maximum; inconclusive means response in the unintended direction; inactive means score below 0.9.

Sequence of Estrogen receptor (Homo sapiens) (P03372 whole entry, looked up): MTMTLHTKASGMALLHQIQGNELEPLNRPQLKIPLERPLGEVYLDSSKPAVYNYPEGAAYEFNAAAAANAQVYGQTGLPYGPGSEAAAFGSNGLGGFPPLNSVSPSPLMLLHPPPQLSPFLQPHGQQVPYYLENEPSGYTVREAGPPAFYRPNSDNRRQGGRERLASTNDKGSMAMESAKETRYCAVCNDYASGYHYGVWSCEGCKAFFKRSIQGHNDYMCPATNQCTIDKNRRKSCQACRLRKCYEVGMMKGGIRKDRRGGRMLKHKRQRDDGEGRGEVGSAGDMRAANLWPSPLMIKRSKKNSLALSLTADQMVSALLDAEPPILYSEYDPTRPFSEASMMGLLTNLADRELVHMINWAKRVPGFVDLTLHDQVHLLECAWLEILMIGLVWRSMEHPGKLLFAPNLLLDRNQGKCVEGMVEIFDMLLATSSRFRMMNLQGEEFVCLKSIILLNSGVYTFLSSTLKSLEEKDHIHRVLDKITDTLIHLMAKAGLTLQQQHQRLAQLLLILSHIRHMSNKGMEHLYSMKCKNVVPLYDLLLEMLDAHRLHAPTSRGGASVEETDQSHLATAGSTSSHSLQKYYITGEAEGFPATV

One experiment concerns the target Estrogen receptor (Homo sapiens) (UniProt P03372). The experiment is described as follows: NVS_NR_hER: NovaScreen (NVS) Nuclear Receptor Binding Assay for human Estrogen Receptor (ER) (AID 2283348). The method in brief: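 Radiodetection of ligand displacement in a lysate-based, cell-free format using MCF7 extracts, read at 18 hours. Duplicate 25 uM primary testing, then concentration series for actives.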
As to `COc1cc(NC(=O)CC(C)=O)c(OC)cc1Cl`, the result was inactive.
On to `O=C(O)CCCC[C@@H]1SC[C@@H]2NC(=O)N[C@@H]21`, for which the result was inactive.
Still for that read-out and setting: under `CCC(Cc1ccccc1)(C(=O)c1ccc(N2CCOCC2)cc1)N(C)C` (configuration not stated) stands “inactive”.

The next experiment shares this target. Put plainly: OT_ER_ERaERa_1440: Odyssey Thera (OT) 24-hour HEK293T Protein-Complementation Assay for Estrogen Receptor-alpha/-alpha Homodimer (AID 2283349).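 Further: hits raise fluorescence above DMSO for agonists and antagonists alike.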 The method in brief:
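Stably transfected HEK293T; ERα LBD homodimer PCA. 24 h dosing, fluorescence intensity read, gain-of-signal vs DMSO.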
Take `O=C(C(Cl)Cl)N1CCOC12CCCCC2`: the outcome was inactive.
Still for that read-out and setting: to `CC(C)=CCC[C@H](C)CCO` belongs “inactive”; to `CCCc1ccc(OC)cc1`, “inactive”; to `CCCCCCC1(C)CCC(=O)O1` (configuration not stated), “inactive”.
As to `CC1=CC[C@H]2C[C@@H]1C2(C)C`, the compound was classed as inactive.
Same read-out and setting: to `Cn1c([N+](=O)[O-])cnc1COC(N)=O` belongs “inactive”; to `O=C1C(N(CO)C(=O)NCO)N(CO)C(=O)N1CO` (configuration not stated), “inactive”; to `O=C(C=Cc1ccccc1)OCc1ccccc1`, “inactive”.
For `C=C[Si](C)(C)O[Si](C)(C)C=C`, the compound was classed as inactive.
As for `C=CC(=O)NC(C)(C)CS(=O)(=O)O`, the outcome was inactive.
Still for that read-out and setting: to `CC1=NN(c2cc(S(=O)(=O)O)ccc2Cl)C(=O)C1N=Nc1ccccc1` (configuration not stated) belongs “inactive”; to `O=C1CCCC1`, “inactive”; to `O=C(O)CCCC[C@@H]1SC[C@@H]2NC(=O)N[C@@H]21`, “inactive”.
Still for that read-out and setting: under `CNC(=S)NN` stands “inactive”.
Consider `CC(C)(C)c1ccc(OC(=O)c2ccccc2O)cc1`, for which the AC50 was 14.5 µM (active).
For `C1CN(SSN2CCOCC2)CCO1`, the result was inactive.
Still for that read-out and setting: to `CCCCCCCCO[C@@H]1O[C@H](CO)[C@@H](O)[C@H](O)[C@H]1O` belongs “inactive”; to `O=C(c1ccccc1)C1CCC1`, “inactive”.
Take `Cc1ccc(C(C)(C)C)cc1`: the compound was classed as inactive.
`CCCCCCCC[N+](C)(CCCCCCCC)CCCCCCCC`: the result was inactive.
Same read-out and setting: to `CC(C)c1ccc2cc(C(C)C)ccc2c1` belongs “inactive”.
The same measure, in the same setting: to `CCCCC(CC)CCC(CC(C)C)OS(=O)(=O)O` (configuration not stated) belongs “inactive”; to `C1=Cc2ccccc2C1`, “inactive”.
The same measure, in the same setting: to `CCCCCCCOC(=O)CCC` belongs “inactive”.
In the case of `Cc1cc(C)c(C(=O)O)c(C)c1`, the call was inactive.
On the same count and under the same terms, under `CC(C)(C)c1ccc(-c2ccc(C(C)(C)C)cc2)cc1` stands “inactive”; under `CCOC(=O)CC`, “inactive”.
Turning to `CCCCOCCOC(=O)COc1nc(Cl)c(Cl)cc1Cl`, the compound was called inactive.
Same read-out and setting: to `CCCCCCCC/C=C\CCCCCCCC(=O)O` belongs “inactive”.

A word on the AC50: it is the concentration at which the activity in the assay is half-maximal.
